From PubChem
Shown are actives, neighbours in structure and some others; about 3.9% of the full set was active somewhere.
Rtt109 HAT inh – C. albicans Rtt109 histone acetyltransferase inhibition; inhibition, % at 34.9 µM; AID 540336; Q5AAJ8; 330,000 compounds, 0.16% hits; purified Rtt109/Vps75, ThioGlo CoA-SH fluorescence, 4 h;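 active = inhibition of at least 50% in every replicate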
TPT1 inhibitor – C. albicans TPT1 enzyme inhibition; recombinant caTPT1, FP RNA substrate dephosphorylation; inhibition, % at 5 µM; 300,000 compounds, 0.81% hits; AID 1962;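 active = inhibition above the mean of all tested compounds plus 3 SD, set per screening campaign, cut at about 24% in these data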;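 note: plate controls were DMSO alone for no effect and ferristatin control at 100 nM for full effect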
SKKanGAS inh – inhibitors of SKKanGAS S. pyogenes growth in kanamycin (SK-promoter or general growth effect) | BacTiter-Glo, 6 h | inhibition, % at 7.5 µM | 300,000 compounds, 1.3% hits | AID 1662;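 active = mean replicate score, as percent of positive control median, at least 50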;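 note: strain carries kanamycin resistance gene driven by streptokinase promoter and grows in 40 µg/ml kanamycin; loss of luminescence reflects streptokinase promoter inhibition or plain growth inhibition; 0% = median of DMSO wells and 100% = positive control at its reference dose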
WT yeast gro inh – growth inhibition of WT yeast, mitochondrial fusion screen | mitochondrial fusion phenotypic screen, WT strain | AID 1362 | 190,000 compounds, 2.1% hits | inhibition, % at 10 µM; in the data active = inhibition above about 58%; tested in S. cerevisiae
Platelet DG rel – modulates dense granule release in human platelets | human platelet-rich plasma, SFLLRN dense granule ATP release, luminescence | inhibition, %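 (compounds screened at 7.5 µM in platelet-rich plasma)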 | 300,000 compounds, 0.22% hits;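 active = mean replicate score, as percent of positive control, at or above 50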
PHOSPHO1 block – PHOSPHO1 (human) inhibition | Q8TCT1 | 290,000 compounds, 1.1% hits | inhibition, % at 13.3 µM | recombinant PHOSPHO1, absorbance phosphatase assay | AID 1565; in the data active = inhibition above about 60%
Target sequence (Q8TCT1 whole entry, looked up): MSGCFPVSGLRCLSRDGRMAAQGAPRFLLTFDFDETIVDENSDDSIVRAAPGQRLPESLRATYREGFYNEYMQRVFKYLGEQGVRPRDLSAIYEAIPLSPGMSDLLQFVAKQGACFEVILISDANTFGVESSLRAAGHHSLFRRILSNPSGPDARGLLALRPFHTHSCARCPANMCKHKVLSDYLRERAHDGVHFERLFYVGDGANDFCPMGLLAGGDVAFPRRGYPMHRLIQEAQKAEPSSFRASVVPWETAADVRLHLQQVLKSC
TPT1 inh confirm – TPT1 (C. albicans) inhibition, confirmation; AID 2149; shares compounds with TPT1 inhibitor; 2,400 compounds, 74% hits; inhibition, % at 5 µM; recombinant caTPT1, fluorescence polarization, RNase T1 coupled;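 active = inhibition above the primary screen limit, the mean inhibition of all tested compounds plus 3 SD, cut at about 25% in these data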
RNase T1 inh – counter-screen for TPT1 inhibitors: inhibitors of Aspergillus oryzae RNase T1 | 2,400 compounds, 83% hits | RNase T1 cleavage, fluorescence polarization, 1536-well | AID 2153 | shares compounds with TPT1 inhibitor | inhibition, % at 5 µM;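 active = inhibition above the solvent-only control well mean plus 3 SD, limit set per screening run, cut at about 23% in these data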;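 note: plate controls were DMSO wells with enzyme for no effect and wells without RNase T1 for full effect; inhibitors block cleavage so intact labeled substrate keeps polarization high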
Target sequence (P00651 whole entry, looked up): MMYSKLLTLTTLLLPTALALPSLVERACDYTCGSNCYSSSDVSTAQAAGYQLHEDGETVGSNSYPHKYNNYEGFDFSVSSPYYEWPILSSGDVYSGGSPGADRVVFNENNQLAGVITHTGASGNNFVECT
Starred values were filed as active, the others as inactive.

What do the screens show for `COc1cc(OC)c(OC)cc1/C=C1/C(=O)NC(=O)N(Cc2ccccc2)C1=O`?
Rtt109 HAT inh: -4.2; TPT1 inhibitor: 26.3*; SKKanGAS inh: 5.0; Platelet DG rel: 2.8; PHOSPHO1 block: 28.5; TPT1 inh confirm: 29.8*; RNase T1 inh: 41.5*

What do the screens show for `COc1ccc(CCn2c(O)c(C=Nc3ccccc3F)c(=O)[nH]c2=O)cc1OC`?
Rtt109 HAT inh: -1.1; TPT1 inhibitor: 17.1; SKKanGAS inh: -4.8; Platelet DG rel: 1.4; PHOSPHO1 block: 45.0

Results for COC(=O)Cn1cc(/C=C2\C(=O)NC(=O)N(c3ccc(OC)cc3)C2=O)c2ccccc21 ?
Rtt109 HAT inh: -2.3; TPT1 inhibitor: 24.6*; SKKanGAS inh: 1.5; Platelet DG rel: 7.2; TPT1 inh confirm: -13.3; RNase T1 inh: 4.3

How did CCn1c(O)c(C(=O)CC2NCCc3ccccc32)c(=O)n(CC)c1=S (stereo unspecified) do in these assays?
Rtt109 HAT inh: 3.0; TPT1 inhibitor: 62.4*; WT yeast gro inh: 5.5; PHOSPHO1 block: 1.7; TPT1 inh confirm: 55.7*; RNase T1 inh: 68.1*

What do the screens show for `O=C1NC(=O)N(CCc2ccc(F)cc2)C(=O)/C1=C/c1ccco1`?
Rtt109 HAT inh: inconclusive; TPT1 inhibitor: 60.5*; SKKanGAS inh: 2.4; WT yeast gro inh: 7.2; Platelet DG rel: 3.2; PHOSPHO1 block: -10.0; TPT1 inh confirm: 13.7; RNase T1 inh: 15.1

What do the screens show for `CCn1c(O)c(C=NCCN2CCOCC2)c(=O)n(CC)c1=S`?
Rtt109 HAT inh: -1.1; TPT1 inhibitor: 38.5*; SKKanGAS inh: -3.4; Platelet DG rel: 5.2; PHOSPHO1 block: 23.6; TPT1 inh confirm: 19.1; RNase T1 inh: 27.4*

How did CC(C)(C)C(=O)Cn1c(NCCCl)nc2ccccc21 do in these assays?
Rtt109 HAT inh: 2.3; TPT1 inhibitor: -4.8; SKKanGAS inh: 5.5; WT yeast gro inh: 7.6; Platelet DG rel: -13.9; PHOSPHO1 block: 34.1

Results for COC(=O)C1=C(c2cccc(Cl)c2)C[C@@H]2CC[C@H]1N2C(=O)NCC1CC1 ?
Rtt109 HAT inh: 0.4

Results for O=C(O)Cn1cc(/C=C2\C(=O)NC(=O)N(c3ccc(F)cc3)C2=O)c2ccccc21 ?
SKKanGAS inh: -2.7; Platelet DG rel: -2.8; PHOSPHO1 block: 18.9

How did O=C1NC(=O)N(Cc2ccc(F)cc2)C(=O)/C1=C\c1ccc(N2CCCC2)cc1 do in these assays?
Rtt109 HAT inh: 8.5; TPT1 inhibitor: 82.2*; SKKanGAS inh: 2.3; Platelet DG rel: -5.5; PHOSPHO1 block: 32.7; TPT1 inh confirm: 103.5*; RNase T1 inh: 116.6*

How did CCOc1ccc(-n2c(O)c(C=Nc3ccc(NC(C)=O)cc3)c(=O)[nH]c2=O)cc1 do in these assays?
Rtt109 HAT inh: -9.1; TPT1 inhibitor: -2.3; SKKanGAS inh: -5.7; Platelet DG rel: 5.2; PHOSPHO1 block: 24.0

What do the screens show for `COC(=O)C1=C(c2ccc(C(C)=O)cc2)C[C@@H]2CC[C@H]1N2C(=O)NC1CC1`?
Rtt109 HAT inh: 1.1

How did O=C1NC(=O)N(CCc2ccc(F)cc2)C(=O)/C1=C/c1cccs1 do in these assays?
Rtt109 HAT inh: 4.9; TPT1 inhibitor: 8.1; SKKanGAS inh: 10.9; WT yeast gro inh: 1.6; Platelet DG rel: 0.2; PHOSPHO1 block: -3.0

Results for CN(C)c1ccc(/C=C2/C(=O)NC(=O)N(Cc3ccco3)C2=O)cc1 ?
Rtt109 HAT inh: 1.9; TPT1 inhibitor: 26.3*; SKKanGAS inh: 8.6; WT yeast gro inh: -2.4; Platelet DG rel: -1.7; PHOSPHO1 block: -1.3; TPT1 inh confirm: 17.8; RNase T1 inh: 25.7*

Results for O=C1NC(=O)N(Cc2ccc(F)cc2)C(=O)/C1=C\c1ccc([N+](=O)[O-])s1 ?
Rtt109 HAT inh: 25.2; TPT1 inhibitor: 22.9; SKKanGAS inh: 13.5; Platelet DG rel: 4.9; PHOSPHO1 block: 3.3
